Screens (PubChem)
Most compounds without a hit are left out; they make up all but 21% or so of the library.
DT40 TDP1 no CPT: qHTS for Inhibitors of human tyrosyl-DNA phosphodiesterase 1 (TDP1): qHTS in cells in absence of CPT; DT40 Tdp1-/- hTDP1 cells, no CPT, ATP luminescence, 48 h; Potency, µM (series often up to 46.2 µM), most hits filed as inhibitors; 15% of 420,000 active; note: nearly all actives have a fitted effect of over 55% in size
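A cellular qHTS used chicken DT40 cells lacking endogenous Tdp1 but carrying stably transfected human TDP1. Compounds were applied without camptothecin, and cell growth kinetics were judged by ATP-dependent luminescence after ≥48 hr.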
D3 antag: D3 dopamine receptor (human) antagonism | AID 652054 | max response, negative = inhibition, % | 2.5% of 360,000 active | D3R cells, DiscoveRx beta-arrestin luminescence, antagonist mode; active compounds read low; in the data active = max response below about -50%; inconclusive = no clear call, values can overlap the other calls
Target sequence (P35462 whole entry, looked up): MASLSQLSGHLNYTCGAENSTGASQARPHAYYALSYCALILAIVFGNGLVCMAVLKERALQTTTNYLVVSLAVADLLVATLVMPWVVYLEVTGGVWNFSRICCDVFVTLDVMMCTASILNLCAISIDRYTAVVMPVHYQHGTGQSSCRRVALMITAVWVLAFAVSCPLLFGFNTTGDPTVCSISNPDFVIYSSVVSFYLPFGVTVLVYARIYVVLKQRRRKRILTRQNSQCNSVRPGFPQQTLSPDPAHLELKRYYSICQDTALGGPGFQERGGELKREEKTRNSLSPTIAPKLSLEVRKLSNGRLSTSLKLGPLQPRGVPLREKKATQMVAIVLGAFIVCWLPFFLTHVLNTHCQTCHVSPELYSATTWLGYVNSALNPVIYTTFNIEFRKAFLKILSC
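Cells plated overnight at 1500 cells/well, then exposed to library compounds with dopamine controls for 90 minutes at 37 degrees C. DiscoveRx reagent added for 30–60 minutes at room temperature; luminescence read, quantitative HTS format.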
D3 ag: agonists of human D3 dopamine receptor; D3R DiscoveRx beta-arrestin cells, luminescence, 90 min; AID 652048; 0.58% of 410,000 active; max activation, %; P35462; in the data active = max activation above about 30%
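Agonist-mode cell screen: cells plated at 1500/well and incubated overnight at 37 °C, then exposed to library compounds for 90 min at 37 °C. Detection reagent was added for 30–60 min at room temperature, and luminescence was read.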
TDP1 cell CPT: growth inhibition of DT40 Tdp1-/-;hTDP1 cells with camptothecin (screen for TDP1 inhibitors); Potency, µM (top dose mostly 46.2 µM), usual class: inhibitors; AID 686979; 12% of 420,000 active; chicken DT40 Tdp1-/-;hTDP1 cells + 20 nM CPT, ATP luminescence, 48 h; note: nearly all actives have a fitted effect of over 55% in size
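Chicken DT40 Tdp1-/- cells complemented with human TDP1, 400 cells/well, exposed to compounds plus 20 nM camptothecin for at least 48 h at 37 C; viability read as ATP content by CellTiter-Glo luminescence.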
IL-1B inflam inh: inhibitors of inflammasome signaling (IL-1 beta secretion); THP-1 LPS/ATP IL-1B secretion, AlphaLISA, 16 h; active compounds read low; activity change, % at 57.5 µM; 4.7% of 360,000 active; AID 743279; in the data active = activity change below about -50%; inconclusive = mostly about -30% to -49%
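THP-1 cells pretreated 1 hr with compounds (up to 57.5 uM final), then stimulated with LPS (250 ng/mL final) plus ATP (1.25 mM final); secreted IL-1B measured by AlphaLISA after 16 hr, decreased signal indicating inhibition.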
ClpP mod: qHTS Assay for Activators of ClpP | ATP-dependent Clp protease proteolytic subunit (Bacillus subtilis (strain 168)), P80244 | purified B. subtilis ClpP, FRET peptide cleavage, 20 min | Potency, µM (highest dose often 57.5 µM) | 1.9% of 340,000 active; active = well fitted falling curve with a large enough effect; inconclusive = small, poorly fitted or top-dose-only effect; inactive = no such curve, though single readings can be large or run the other way; note: the source files actives as falling curves though it sought activators and does not explain the sign; nearly all actives have a fitted effect of over 65% in size
Target sequence (P80244 whole entry, looked up): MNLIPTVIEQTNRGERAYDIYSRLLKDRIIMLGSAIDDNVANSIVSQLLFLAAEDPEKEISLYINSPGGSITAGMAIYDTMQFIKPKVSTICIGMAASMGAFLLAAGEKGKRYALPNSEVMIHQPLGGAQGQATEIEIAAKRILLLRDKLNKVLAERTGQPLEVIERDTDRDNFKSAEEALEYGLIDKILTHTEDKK
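ClpP 10 microg/mL final, pH 8 Tris/KCl buffer with BSA, glycerol, Tween-20; compound pinned in; FRET-FV substrate; RT 20 min; Ex320/Em430; ΔFRET vs ADEP 5.8 microM, DMSO, no enzyme.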
Hits are given with their value; – = inactive; ? = inconclusive; · = not tested or not shown; [ ] = dose if it differs, or a comment. Unless noted, calls come from the whole dose curve; as a rule, active = well fitted inhibition curve with a large enough effect; inconclusive = small, poorly fitted or top-dose-only effect; inactive = flat fitted curve, though single readings scatter.

SMILES	DT40 TDP1 no CPT	D3 antag	D3 ag	TDP1 cell CPT	IL-1B inflam inh	ClpP mod
CNc1ncnc2c1ncn2[C@@H]1O[C@H](CO)[C@@H](O)[C@H]1O	–	–	–	?	–	–
CC1(C(=O)NCc2cccs2)CCN1C(=O)Cc1cccc2ccccc12 (configuration not stated)	16µM	–	–	29µM	–	–
CCOC(=O)N1CCN(c2cc(C)c(C(C)=O)cc2F)CC1	?	–	–	?	–	–
Cc1ccc(OCCCn2c(-c3ccc(Cl)cc3)nc3ccccc3c2=O)cc1C	–	·	–	–	·	–
ON=C1c2ccccc2-c2ccc(O)cc21	–	–	–	?	?	–
CCNc1oc(-c2cccc3ccccc23)nc1C#N	–	–	–	–	–	–
Cc1ccc(S(=O)(=O)c2c(O)cc(C)c(NS(=O)(=O)c3ccc(Br)cc3)c2C)cc1	?	·	–	?	·	–
O=S1(=O)CCOC[C@H](CC2CCCCC2)N1Cc1cccc(C(F)(F)F)c1	18µM	–	–	?	–	–
C/C(=N/NC(=O)CNS(=O)(=O)c1ccccc1)c1ccc(Br)cc1	–	–	–	–	–	–
CC(C)Cn1cc(NC(=O)N2CCN(c3cccc(Cl)c3)CC2)c2ccccc2c1=O	?	·	–	7.3µM	·	–
CCS(=O)(=O)c1ncc(Cl)c(C(=O)N2CCN(c3ccc(OC)cc3)CC2)n1	4.11µM	·	–	?	·	–
COc1ccccc1CNC(=O)c1ccc2nc(N3CCCCC3)sc2c1	?	·	–	?	·	–
CCC(C)N(CC(=O)Nc1cccc(C)c1C)C(=O)CCl (configuration not stated)	2.31µM	–	–	?	-110.5	·
COCc1nn2cc(-c3ccc(C)cc3)nc2s1	?	·	–	–	·	–
COc1ccc(C(=O)NC(=S)Nc2ccc(N3CCN(C(C)=O)CC3)cc2)cc1[N+](=O)[O-]	?	–	–	–	–	–
Cc1cc(OC(C)C(=O)Nc2cccc(-c3nc4ccccc4o3)c2)cc(C)c1Cl (configuration not stated)	16.4µM	·	–	?	·	?
O=C(Cc1csc(Nc2nc(=S)[nH]c3ccccc23)n1)NCCCN1CCN(c2ccccc2F)CC1	15µM	-69	–	8.2µM	-99	·
COC(=O)[C@H]1[C@H]2CC3c4[nH]c5ccccc5c4CCN3C[C@@H]2CC[C@@H]1O (some centres not stated)	–	·	·	–	·	·
C[C@H](Cc1ccccc1)Nc1ncnc2c1ncn2[C@@H]1O[C@H](CO)[C@@H](O)[C@H]1O	–	–	–	?	–	–
COc1ccc(NC(=S)Nc2ccc3nc(C)c(C)nc3c2)cc1	–	–	–	–	–	–
Cc1ccc(SCc2cc(=O)[nH]c(/N=C(\N)Nc3cccc4ccccc34)n2)cc1	–	–	–	–	–	–
Cn1nc(C(C)(C)C)cc1C(=O)N1CCCCC1c1cc(C(=O)NCc2ccc(F)cc2)no1 (configuration not stated)	13µM	–	–	21µM	–	–
CCOc1ccc2nc(N(CCCN(C)C)C(=O)c3ccc(S(=O)(=O)N4CCc5ccccc5C4)cc3)sc2c1	?	–	–	?	–	–
CC1CCCN(C2(O)C(=O)Nc3ccc(Cl)cc32)C1 (configuration not stated)	?	–	–	–	–	–
C=CCNC(=O)C(=O)NCCOc1ccccc1Cl	?	–	–	12µM	–	–
SMILES	DT40 TDP1 no CPT	D3 antag	D3 ag	TDP1 cell CPT	IL-1B inflam inh	ClpP mod
CNC(=O)c1ccc2c(c1)N=C(C)c1cc(C)ccc1S2	4.61µM	·	–	3.66µM	·	–
CC1CCN(S(=O)(=O)c2ccc3c(c2)c(=O)c(C(=O)NC(C)c2ccccc2)cn3C)CC1 (configuration not stated)	23µM	·	–	?	·	–
Cc1ccc2nc(CN3CCN(C(=O)Nc4ccc(F)cc4)CC3)oc2c1	?	·	–	?	·	–
O=C(NCCN1CCOCC1)c1ccc2c(c1)N(Cc1ccccc1F)C(=O)c1ccccc1S2	–	–	–	21µM	–	–
C/C(N)=C(/C#N)C(=O)CN1C(=O)NC(Cc2c[nH]c3ccccc23)C1=O (configuration not stated)	–	–	–	–	–	–
COc1ccc(C2C(=O)N(C3CCCCCC3)CC(=O)N2Cc2ccc(C)cc2)cc1 (configuration not stated)	25.9µM	·	–	23.1µM	·	–
Cc1ccc(C)c(CN2C(=O)c3ccccc3S(=O)(=O)c3ccc(C(=O)Nc4ccccc4C(F)(F)F)cc32)c1	·	·	–	·	·	–
CN(C)CCCNS(=O)(=O)c1ccc(NC2CCCCCC2)c([N+](=O)[O-])c1	2.3µM	–	–	2.9µM	-71	·
COc1cc([N+](=O)[O-])ccc1NC(=O)Nc1nc2c(s1)CCCC2	–	–	–	–	–	–
C=C(NC(=O)C(=C)NC(=O)c1csc(C2=NC3c4csc(n4)C4NC(=O)c5csc(n5)C(C(C)(O)C(C)O)NC(=O)C5CSC(=N5)C(=CC)NC(=O)C(C(C)O)NC(=O)c5csc(n5)C3(CC2)NC(=O)C(C)NC(=O)C(=C)NC(=O)C(C)NC(=O)C(C(C)CC)NC2C=Cc3c(C(C)O)cc(nc3C2O)C(=O)OC4C)n1)C(N)=O (configuration not stated)	5.2µM	·	·	4.1µM	·	·
CCC(C)C(NC(=O)C1CCC(C)CC1)C(=O)Nc1cc(OC)ccc1OC (configuration not stated)	18.4µM	–	–	?	–	–
C/C(=N\NC(=S)NC(C)C)c1ccc(Cl)c([N+](=O)[O-])c1	18µM	–	–	18µM	-92	–
N#CC1=C(N)OC2=C(C(=O)CCC2)C1c1cc2c(cc1Br)OCO2 (configuration not stated)	–	–	–	–	–	–
CCOC(=O)c1c(C)oc2c1c(CN1CCN(C(=O)OCC)CC1)c(O)c1ccccc12	20.6µM	?	–	?	?	–
Cc1ccccc1N(C(=O)c1cccs1)c1nc2ccccc2s1	18µM	–	–	23µM	–	–
CCOc1ccccc1C(=O)NCc1nc2cccnc2n1Cc1ccc(C)cc1	16µM	·	–	18µM	·	–
Cc1cc(-c2nn3c(-c4ccccc4)nnc3s2)c2ccccc2n1	18µM	–	–	?	–	–
Cc1ccc(CNc2oc(-c3ccco3)nc2S(=O)(=O)c2ccccc2)cc1	?	–	–	?	–	?
CN1CCc2c(sc(NC(=O)C3COc4ccccc4O3)c2C(N)=O)C1 (configuration not stated)	?	–	–	?	–	–
CCOc1cc(C2CC(=O)Nc3c2c(C)nn3-c2nc(C)cc(C)n2)ccc1O (configuration not stated)	?	·	–	?	·	–
COc1ccc(CNC(=O)C(c2ccco2)N(Cc2cccs2)C(=O)Cc2cccs2)cc1 (configuration not stated)	?	–	–	?	-51.7	–
CCOc1ccc(NC(=O)c2ccc3c(c2)N(C)CCS3)cc1	?	–	–	–	–	–
Fc1ccc(C(Nc2ccccc2Cl)c2nnc(-c3ccccc3Cl)o2)cc1 (configuration not stated)	21µM	·	–	?	·	–
